Measurements reported in PubChem BioAssay (Tox21).
Where “and” joins values, the source holds several entries; their conditions need not be identical. Equal values may be shown once. Results filed as inconclusive are left out. Some compounds were tested as several samples or in several runs, with calls that do not always agree. Calls of active or inactive are those of the source. Unless noted, the call rests on the fitted dose curve; in most records, active means well fitted curve in the direction sought with a large enough effect in the repeat runs; inconclusive means weak or mixed curves; inactive means no such curve, though single readings can be large; an effect the other way counts as inactive or inconclusive.

How the values were obtained:
[1] = qHTS assay to identify small molecule antagonists of the androgen receptor (AR) signaling pathway using the MDA cell line in the presence of 0.5 nM R1881 - cell viability counter screen (AID 1259242); further: nearly all actives have a fitted effect of over 45% in size; further: potency means the concentration at half of the fitted maximal effect
Method in brief: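 Steps: plate MDA-kb2 cells, rest 5 hr at 37C without CO2; pin in compounds in DMSO; add R1881 to 0.5 nM final; incubate 16 hr; add CellTiter-Fluor, 30 min; read fluorescence.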

[2] = qHTS assay to identify small molecule HDAC inhibitors (AID 1259364); further: potency means the concentration at half of the fitted maximal effect;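 further: wild-type HCT-116 cells with endogenous class I/II HDAC activity; nearly all actives have a fitted effect of over 45% in size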
Method in brief: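 Cells (HCT-116, wild type) are seeded at 1,500 per well, incubated overnight, treated with compound in DMSO for 2 hr, then developed with HDAC-Glo I/II reagent for 30 min at room temperature.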

[3] = qHTS assay to identify small molecule HDAC inhibitors - cell viability counter screen (AID 1259365); further: series mostly up to about 92 µM; nearly all actives have a fitted effect of over 50% in size
Method in brief: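 HCT-116 wild-type, overnight attachment; 2hr drug exposure, 37C; CellTiter-Glo luminescent ATP readout after 30min RT.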

[4] = qHTS assay to identify small molecule agonists of the sonic hedgehog signaling (Shh) pathway - cell viability counter screen (AID 1259366); further: nearly all actives have a fitted effect of over 50% in size; further: potency means the concentration at half of the fitted maximal effect
Method in brief: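 Compounds in DMSO were pin-transferred onto 3T3 Gli1-Luc cells that had settled 4hr; plates then stood 24hr at 37C and 5% CO2. One hour before the end, CellTiter-Fluor was added and fluorescence recorded.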

[5] = qHTS assay to identify small molecule antagonists of the sonic hedgehog signaling (Shh) pathway - cell viability counter screen (AID 1259367); further: nearly all actives have a fitted effect of over 55% in size; further: potency means the concentration at half of the fitted maximal effect
Method in brief: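 Conditioned medium drove Shh signaling in 3T3 Gli1-Luc cells exposed to compounds at 37C and 5% CO2. Viability was determined from CellTiter-Fluor fluorescence, with reagent incubated 1 hr after 23 hr of treatment.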

[6] = qHTS assay to identify small molecule agonists of the sonic hedgehog signaling (Shh) pathway (AID 1259368; calls by dose curve;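 further: NIH/3T3-derived 3T3Gli1-Luc cells carrying a stable Gli1-driven firefly luciferase reporter; series mostly up to about 92 µM; nearly all actives have a fitted effect of over 15% in size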)
Method in brief: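 Cells of a mouse NIH/3T3 clone stably expressing luciferase under the Gli1 transcriptional response element are exposed to test chemicals for 24 hr at 37 C. Pathway activation is detected as a rise in luminescence.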

[7] = qHTS assay to identify small molecule antagonists of the sonic hedgehog signaling (Shh) pathway (AID 1259369; calls by dose curve; further: nearly all actives have a fitted effect of over 45% in size; further: potency means the concentration at half of the fitted maximal effect)
Method in brief: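 Cells are plated and held 4hr at 37 C, compounds (DMSO) are pinned in, conditioned medium is added to stimulate the pathway, and after 24hr luciferase reagent is added for 30min before luminescence is read.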

[8] = target: Estrogen receptor (Homo sapiens) (UniProt P03372); assay: qHTS assay to identify small molecule antagonists of the estrogen receptor alpha (ER-alpha) signaling pathway using the BG1 cell line in the presence of 0.1 nM 17-beta-estradiol (AID 1259244); further: nearly all actives have a fitted effect of over 50% in size
Method in brief: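 Antagonist mode: compounds in DMSO are pinned onto VM7Luc4E2 reporter cells, 0.1 nM final 17beta-estradiol is added, and after 22 h at 37C luciferase luminescence is measured with ONE-Glo.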

Measured: Potency

Sequence of Estrogen receptor (Homo sapiens) (P03372 whole entry, looked up): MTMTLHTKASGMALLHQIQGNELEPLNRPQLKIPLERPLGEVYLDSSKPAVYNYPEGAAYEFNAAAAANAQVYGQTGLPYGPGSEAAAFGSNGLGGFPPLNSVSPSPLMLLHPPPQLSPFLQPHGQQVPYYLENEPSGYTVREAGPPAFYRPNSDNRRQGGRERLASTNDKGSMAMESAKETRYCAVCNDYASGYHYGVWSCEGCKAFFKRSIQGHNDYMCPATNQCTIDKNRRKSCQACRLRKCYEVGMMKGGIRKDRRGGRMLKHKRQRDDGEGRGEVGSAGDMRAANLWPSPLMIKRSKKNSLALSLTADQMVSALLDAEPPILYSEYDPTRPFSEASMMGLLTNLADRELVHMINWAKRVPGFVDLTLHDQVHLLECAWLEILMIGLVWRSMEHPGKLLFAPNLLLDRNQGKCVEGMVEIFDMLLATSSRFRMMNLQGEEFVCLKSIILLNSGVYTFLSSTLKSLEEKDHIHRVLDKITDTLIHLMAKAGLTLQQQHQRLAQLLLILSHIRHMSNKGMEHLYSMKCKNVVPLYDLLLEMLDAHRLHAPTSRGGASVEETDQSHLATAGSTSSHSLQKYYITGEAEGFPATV

CCC(=O)O[C@H]1[C@H](O[C@@H]2[C@@H](C)[C@H](O[C@H]3C[C@@](C)(OC)[C@@H](O)[C@H](C)O3)[C@@H](C)C(=O)O[C@H](CC)[C@@](C)(O)[C@H](O)[C@@H](C)C(=O)[C@H](C)C[C@@]2(C)O)O[C@H](C)C[C@@H]1N(C)C
16.1 µM (active) and inactive: [4] | [7]
active: [5] 14.4 µM
not listed: [8]
inactive: all other assays above

C=CC(C)(O)CCC=C(C)C (centres undefined)
not listed: [7] | [8]
inactive: all other assays above

O=C(O)CCCCCCCCCCCC(=O)O
active: [2] 30.1 µM and 27.3 µM
not listed: [7] | [8]
inactive: all other assays above

Cc1ccc(C)c(O)c1
not listed: [8]
inactive: all other assays above

C[C@]12CC[C@@H]3c4ccc(O)cc4CC[C@H]3[C@@H]1CC[C@H]2O
active: [7] 4.94 µM and 4.86 µM
not listed: [8]
inactive: all other assays above

Nc1ccc(O)c(N)c1
not listed: [4] | [5]
inactive: all other assays above

CN(C)CCCN1c2ccccc2Sc2ccc(Cl)cc21
inactive: [3] | [6]
active: [1] 61.1 µM | [4] 30.6 µM and 23.7 µM | [5] 61.1 µM
13.7 µM (active) and inactive: [7]

Cc1cccc(Nc2ccccc2C(=O)O)c1C
not listed: [7] | [8]
inactive: all other assays above

C=CCOC(=O)C(=C)C
not listed: [7] | [8]
inactive: all other assays above

NC[C@H](O)c1ccc(O)c(O)c1
not listed: [8]
inactive: all other assays above
